The values below come from the antibiotic and cytotoxicity screens of Wong et al. (2023).

Hit rate of the full screen: of about 39,000 compounds, about 3,300 (8.5%) were called active. The full list was thinned out, with actives kept by preference.

For the assay, the system named is HepG2. The assay can be described thus: cytotoxicity call (relative viability < 0.9). As to conditions: 10 µM.
With `C[C@@H](N)Cc1ccco1`, the cytotoxicity call is “inactive”.

In the case of `CN1C(=O)[C@]23CC4=CC=C[C@H](O)[C@H]4N2C(=O)[C@@]1(CO)SS3`, the cytotoxicity call was “active”.

Take `O=S1(=O)COC2(CNC2)CN1`: the cytotoxicity call is “inactive”.

As for `O=C1[O][Pt]2([NH][C@@H]3CCCC[C@H]3[NH]2)[O]C1=O`, the cytotoxicity call is “inactive”.

In the case of `COc1cc2c(c(OC)c1OC)-c1ccc(OC)c(=O)cc1C(NC(C)=O)CC2` (configuration not stated), the cytotoxicity call is “active”.

Regarding `CC(=O)N[C@H]1CCSC1=O`, the cytotoxicity call is “inactive”.

On to `CC=Cc1ccc2c(c1)OCO2`, for which the cytotoxicity call was “inactive”.

Consider `O=C1C=C2C=CC3CC2(O1)C1CCCCN31` (configuration not stated), for which the cytotoxicity call was “active”.

As to `CN(C)[C@@H]1C(=O)[C@H](C(N)=O)C(=O)[C@@]2(O)C(=O)[C@@H]3C(=O)c4c(O)cccc4[C@@](C)(O)[C@H]3C[C@@H]12`, the cytotoxicity call was “inactive”.

With `Cc1nc(N)sc1CCN`, the cytotoxicity call is “inactive”.

As for `CC(C)(C)c1o[nH]c(=O)c1C[C@@H](N)C(=O)O`, the cytotoxicity call was “inactive”.

For `CN1[C@@H]2CC[C@@H]1CC(N)C2` (some centres not stated), the cytotoxicity call is “inactive”.

Turning to `CNc1ccc2oc(C[C@H]3O[C@@]4(CC[C@H]3C)O[C@H]([C@H](C)C(=O)c3ccc[nH]3)[C@H](C)C[C@H]4C)nc2c1C(=O)O`, the cytotoxicity call is “active”.

In the case of `NC[C@H](CC(=O)O)c1ccc(Cl)cc1`, the cytotoxicity call is “inactive”.

As to `Nc1ccc(Cl)cc1Cl`, the cytotoxicity call was “inactive”.

Turning to `CNCc1cccnc1`, the cytotoxicity call was “active”.

`CN(C)C(=O)[C@@]1(Cc2ccccc2N=[N+]=[N-])N=C(c2ccc(OCCCO)cc2)O[C@H]1c1ccccc1N=[N+]=[N-]`: the cytotoxicity call was “inactive”.

Regarding `Cl.c1ccc2c(c1)OCC(C1=NCCN1)O2` (configuration not stated), the cytotoxicity call is “active”.

With `Cl.N=C(N)NN`, the cytotoxicity call was “inactive”.

Regarding `CCCNC(=O)C1=NO[C@]2(CCNC2)C1`, the cytotoxicity call was “inactive”.

In the case of `O=C([O-])CCCO.[Na+]`, the cytotoxicity call is “inactive”.

Regarding `CC1CCC2C(C)C(=O)OC3OC4(C)CCC1C32OO4` (configuration not stated), the cytotoxicity call was “inactive”.

In the case of `C=C(C)[C@H]1CN[C@H](C(=O)O)[C@@H]1CC(=O)O`, the cytotoxicity call is “inactive”.

In the case of `CCCCCCCCCCCCCCCC[N+](C)(C)C.[Br-]`, the cytotoxicity call is “active”.

Consider `CO[C@H]1[C@@H](O)[C@@H](C)O[C@H](O[C@H]2CC[C@@]3(C)[C@H]4CC[C@@]5(C)[C@@H](C6=CC(=O)OC6)CC[C@]5(O)[C@@H]4CC[C@]3(O)C2)[C@@H]1O`, for which the cytotoxicity call is “inactive”.

`COc1ccc(OC(=O)N(C)C[C@H]2OCc3ccccc3-c3c(n(C)c4ccccc34)C(=O)N([C@@H](C)CO)C[C@@H]2C)cc1`: the cytotoxicity call was “inactive”.

As for `[N-]=[N+]=NCC(=O)Nc1ccon1`, the cytotoxicity call was “inactive”.

As for `CN1CCN(Cc2ccc[nH]2)CC1`, the cytotoxicity call is “inactive”.

With `O.O=P1(N(CCCl)CCCl)NCCCO1` (configuration not stated), the cytotoxicity call was “inactive”.

Consider `O[C@H]1C2CN3CCN(C2)CC1(c1ccccc1)C3`, for which the cytotoxicity call was “inactive”.

Take `CC12C=CC(=O)C=C1CCC1C2CCC2(C)C(=O)CCC12` (configuration not stated): the cytotoxicity call was “inactive”.

As for `C[C@@H]1CN([C@@H](C)CO)C(=O)c2cc(NC(=O)Nc3ccccc3)ccc2O[C@@H](C)CCCCO[C@H]1CN(C)C(=O)Oc1ccccc1`, the cytotoxicity call is “inactive”.

Take `Cc1cnc[nH]1`: the cytotoxicity call is “inactive”.

For `C=CCOC(=O)[C@@H]1[C@@H](C(=O)OC)N(C)[C@@H](c2ccccc2)[C@]12C(=O)Nc1ccc(I)cc12`, the cytotoxicity call was “inactive”.

`CC(=O)OC[C@]12CCC(C)=C[C@H]1O[C@@H]1[C@H](O)[C@@H](OC(C)=O)[C@@]2(C)[C@]12CO2`: the cytotoxicity call was “active”.

For the compound `NC1(c2ccccc2F)CCCC1`, the cytotoxicity call was “inactive”.

Turning to `CC[C@@H](C)C(=O)O[C@H]1[C@H](O)[C@H]2[C@@H](CN3C[C@@H](C)CC[C@@H]3[C@@]2(C)O)[C@H]2C[C@]34O[C@]5(O)[C@@H](OC(=O)[C@@](C)(O)[C@@H](C)O)CC[C@@]3(C)[C@@H]5[C@@H](OC(C)=O)[C@@H](OC(C)=O)[C@@H]4[C@@]21O`, the cytotoxicity call is “active”.

`C[C@@H]1CN([C@H](C)CO)C(=O)c2c(c3ccccc3n2C)-c2ccccc2CO[C@H]1CN(C)C(=O)Oc1ccccc1`: the cytotoxicity call was “inactive”.

On to `CC(C)(CN)CNc1ccc([N+](=O)[O-])c2cccnc12`, for which the cytotoxicity call was “active”.

In the case of `O=C([O-])c1ccccc1-c1c2cc(Br)c(=O)cc-2oc2[c]([Hg][OH])c([O-])c(Br)cc12.[Na+].[Na+]`, the cytotoxicity call is “inactive”.

On to `O=C1N[C@@H]2C(=C[C@H](O)[C@@H](O)[C@H]2O)c2cc3c(c(O)c21)OCO3`, for which the cytotoxicity call was “active”.

Consider `[N-]=[N+]=NCc1ccccc1C[C@]1(C(=O)N2CCOCC2)N=C(c2ccc(OCCCO)cc2)O[C@H]1c1ccccc1N=[N+]=[N-]`, for which the cytotoxicity call was “active”.

Consider `NC(=O)[C@H]1CNC(=O)C1`, for which the cytotoxicity call is “inactive”.

Turning to `OC[C@H]1O[C@@H](Oc2ccc(/C=C/c3cc(O)cc(O)c3)cc2O)[C@H](O)[C@@H](O)[C@@H]1O`, the cytotoxicity call was “inactive”.

With `Cc1ccc(OC(=O)N(C)C[C@@H]2OCc3ccccc3-c3c(n(C)c4ccccc34)C(=O)N([C@@H](C)CO)C[C@@H]2C)cc1`, the cytotoxicity call was “inactive”.

As for `N#C[C@@]12[C@H]3CC=C[C@@H]1N2CC3` (some centres not stated), the cytotoxicity call was “inactive”.

For `O=[As]O[As]=O` (configuration not stated), the cytotoxicity call is “active”.

As to `CCOP(=S)(OCC)SCSP(=S)(OCC)OCC`, the cytotoxicity call was “inactive”.

For `O=[N+]([O-])c1c(NCCO)ccc2nonc12`, the cytotoxicity call was “inactive”.

As for `C[C@@H]1[C@H](O)[C@@H](C)/C=C\C=C/CC\C=C/C=C\C=C/C=C\[C@H](O[C@@H]2O[C@H](C)[C@@H](O)[C@H](N)[C@@H]2O)C[C@@H]2O[C@](O)(C[C@@H](O)[C@H](O)CC[C@@H](O)C[C@@H](O)C[C@@H](O)CC(=O)O[C@H]1C)C[C@H](O)[C@H]2C(=O)O`, the cytotoxicity call is “inactive”.

As to `CO[C@@H]1[C@H](OC(=O)NC(=O)CCl)CC[C@]2(CO2)[C@H]1[C@@]1(C)O[C@@H]1CC=C(C)C`, the cytotoxicity call was “inactive”.

In the case of `OCCN(CCO)CCO`, the cytotoxicity call was “inactive”.
